# Assay outcomes as filed in PubChem BioAssay.
# An excerpt weighted towards active compounds, which were near 6.2% of everything screened.
# LASV entry inh: qHTS for Inhibitors of binding or entry into cells for Lassa Virus; actives 1.2% (n = 300,000); Potency, µM (highest dose often 37.9 µM), for the others: at the top dose activity change, negative = inhibition, most hits filed as inhibitors; Lassa virus pseudotype entry inhibition, cell reporter; calls by dose curve; tested in HEK293 cells; further: potency means the concentration at half of the fitted maximal effect; nearly all actives have a fitted effect of over 50% in size
# HCMV inh: qHTS Assay for inhibitors of the human cytomegalovirus (HCMV). HFF cells, HCMV-luciferase reporter, 72 h; hits give low values. activity change, negative = inhibition, % at 57.5 µM. actives 4.5% (n = 410,000); in the data active means activity change below about -60%; inconclusive means no clear call, values can overlap the other calls; inactive means above about -39%
#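 Human foreskin fibroblasts infected with luciferase-reporter HCMV at MOI 1 PFU/cell, compounds at two doses. Luciferase measured 72 h post infection; normalized to buffer-only basal and Salinomycin (10uM) controls.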
# FMDV inh: High Throughput Screening for Foot and Mouth Disease Virus Antivirals; AID 1159524, 2015; Potency, µM (highest dose often 57.9 µM), without a hit: top-dose activity change, negative = inhibition, actives largely listed as inhibitors; FMDV antiviral cell-based qHTS; actives 1.2% (n = 410,000); calls by dose curve; tested in HEK293T cells; further: read-out not given here; potency means the concentration at half of the fitted maximal effect; nearly all actives have a fitted effect of over 45% in size
# Marburg entry inh: qHTS for inhibitors of binding or entry into cells for Marburg Virus | Marburg virus pseudotyped entry inhibition, cell reporter | Potency, µM (top dose mostly 37.8 µM), without a hit: at the highest dose activity change, negative = inhibition, usual class: inhibitors | actives 1.8% (n = 300,000) | AID 540276, 2011; calls by dose curve; tested in HEK293 cells; further: potency means the concentration at half of the fitted maximal effect
# Numbers without * were called inactive; ? = inconclusive; . = no result given; + = active, no number; ! = a repeat was not active; [ ] = remark or other dose. On the % scale 0 is the no-effect control and ±100 the full control effect.
SMILES,LASV entry inh,HCMV inh,FMDV inh,Marburg entry inh
C1=C2C[N+]3(CCCC3)CC2Cc2ccc3ccccc3c21 (configuration not stated),0%,-65*,-16%,?
O=C(Nc1ccc(N2CCN(C(=O)c3ccccc3)CC2)cc1)c1ccc2c(c1)OCO2,-23%,-21,-9%,-25%
CC(C)C[C@H]1COc2cccc(N3CCCC3)c2S(=O)(=O)N1,?,4,.,.
CCc1ccc(NC(=O)c2cnc(N3CCN(c4ccccn4)CC3)c3ccccc23)cc1,?,-19,11µM*,?
COC1CCC(OC2CC(C3(C)CCC4(CC(O)C(C)C(C(C)/C=C(\C)C(=O)C(C)CC(C)C(=O)O)O4)O3)OC3(OC(C4OC(O)(CO)C(C)CC4C)CC3C)C2C)OC1C (configuration not stated),0.32µM*,-98*,18µM*,?
CCCCC1(Cc2ccc([N+](=O)[O-])cc2)C(=O)N(c2ccccc2)N(c2ccccc2)C1=O,?,-98*,?,7.9µM*
O=C(COCc1cc(-c2cccs2)on1)NCc1ccc(F)cc1,-11%[46.1 µM],-2,-11%,.
COc1ccc(CNc2nc3ccccc3s2)cc1OC,-20%[46.1 µM],63,-15%,?
CCOC(=O)CCN1C(=O)[C@@H]2[C@H]3[C@H](O)[C@H](O)CC(=NNC(=O)OCc4ccc(OC)cc4)[C@H]3CC[C@H]2C1=O,0.17µM*,.,.,22%[14.2 µM]
N#Cc1ccc(CSc2nnc(-c3ccccn3)n2-c2ccccc2)cc1,?,0,-10%,?
O=C(Nc1ccc2nc(SCCOc3ccccc3)sc2c1)c1ccc2c(c1)OCO2,13%[46.1 µM],-12,?,14%[46.1 µM]
O=c1c2ccccc2nc(/C=C/c2ccccc2)n1-c1ccc(O)cc1,?,-88*,?,?
O=[N+]([O-])c1ccc(S(=O)(=O)Nc2nc3ccccc3nc2Nc2ccccc2)cc1,-21%,-80*,-16%,?
Oc1ccc(N2CCN(Cc3ccc(OCCCN4CCCCC4)cc3)CC2)cc1,7%[46.1 µM],-4,27%,13µM*
Cc1ccc(C(=O)N2CCN(C34CC5CC(CC(C5)C3)C4)CC2)o1,.,-82*,17%,.
Cc1ccc(C)c(N2CCN(c3ncnc4c3cnn4-c3ccccc3)CC2)c1,.,-30,?,-4%
CC(C)Oc1cccnc1N(C)C1CCN(Cc2ccccc2)CC1,-9%,-11,-21%,1.8µM*
COc1ccc(Cl)cc1NC(=O)c1c(NCc2ccc(C)o2)sc2c1CCCCC2,16%[46.1 µM],17,0%,.
CCCCN(CC)CCNC(=O)c1cn(C)c(=O)c2c1c1ccccc1n2C,?,-62*!,3%,-35%[46.1 µM]
O=S(Cc1ccc(Br)cc1)Cc1nnc(SCc2c(F)cccc2Cl)n1-c1ccccc1 (configuration not stated),?,?,35µM*,?
CC(C)(C)C1CCC2(CC1)C(C#N)=C(SCC(=O)NC1CCCCC1)NC(=O)C2C#N (configuration not stated),-8%,-63*,.,-28%
Cc1ccc(C)c(Nc2nc3nonc3nc2Nc2cccc(C)c2C)c1,?,-101*,?,?
O=C(Nc1nc(-c2ccccn2)cs1)c1ccc(F)c(S(=O)(=O)N2CCOCC2)c1,.,-97*,?,.
COc1ccc(CC(=O)Nc2cccc(-c3ccc4nnc(C)n4n3)c2)cc1OC,?,92,20µM*,?
CCOc1c(OC(C)=O)ccc(/C=C/c2ccc3cccc(OC(C)=O)c3n2)c1[N+](=O)[O-],?,26,23%,10%
SMILES,LASV entry inh,HCMV inh,FMDV inh,Marburg entry inh
O=C(CCCCCN1C(=O)CCC1=O)Nc1ccc(Cl)c(C(F)(F)F)c1,-32%[14.3 µM],-64*,?,1%
CN(C)c1ccc(C(=S)Nc2ccccc2)cc1,?,-65*,12%,14µM*
O=C(Nc1cccnc1)c1cc2c(s1)-c1ccccc1OC2,.,-62*,5%,.
COc1ccc(CCNC(=O)c2cccc(S(=O)(=O)N3CCCC3)c2)cc1OC,.,-11,-23%,.
COc1cc(OC)c(NC(=O)CCCn2nc(C)c3sc4ccccc4c3c2=O)cc1Cl,?,-18,-12%,3.2µM*
O=C(Nc1cccc(Cl)c1)C1C2CCC3C(CCC21)C3(Cl)Cl (configuration not stated),?,-10,40µM*,?
COc1ccccc1-c1cn[nH]c1-c1ccc(OCc2ccccc2)cc1O,1%[46.1 µM],-25,?,?
O=C(NCc1ccccc1F)c1cccc(NC(=O)N2CCSc3ncccc32)c1,1%[46.1 µM],+,-26%,.
Cc1cc(C(=O)COC(=O)c2cccc(NS(C)(=O)=O)c2)c(C)n1CC1CCCO1 (configuration not stated),10µM*,-27,11µM*,5.6µM*
CCn1c(C)cc(/C=C2/NC(=O)N(c3ccccc3)C2=O)c1C,?,-13,45%,-25%
COc1ccc(C(=O)N(Cc2ccc(N(C)C)cc2)Cc2ccco2)cc1Cl,?,?,0%,11%[46.1 µM]
COCCn1c(-c2ccccc2)nc2oc3ccccc3c(=O)c2c1=O,-11%,-2,11%,-28%
COc1cc(OC)c(OC)cc1/C=C/c1cc(C(=O)O)c2ccccc2n1,.,-31,-4%,.
Cc1nc2ccccc2c(=O)n1-c1ccccc1C(F)(F)F,-2%,28,.,9%
c1ccc(CCNc2ncnc3ccccc23)cc1,.,-89*,-42%,.
Cc1cc(C)n2nc(C(=O)OCC(=O)NC(=O)c3ccccc3)nc2n1,-10%,-5,-13%,0%[46.1 µM]
CCN(Cc1ccccc1)S(=O)(=O)c1cc(C(=O)OC)n(C)c1,.,-14,-2%,.
COc1ccc2[nH]c(=O)c(CN(CC3CCCO3)C(=O)Nc3ccc(F)cc3)cc2c1 (configuration not stated),11µM*,-31,14µM*,?
COc1ccc(Cl)cc1-c1cc(C(=O)NCc2ccc(F)cc2)[nH]n1,.,-4,-7%,.
c1ccc2c(c1)OCCOCCOCCOCCOCCOc1ccccc1OCCOCCOCCO2,?,-98*,?,?
CSc1nc2ccsc2c(=O)n1-c1ccccc1,-7%[46.1 µM],-26,-13%,-22%[46.1 µM]
CCOc1cc(/C=N/NC(=O)c2ccccc2-n2cccc2)ccc1O,.,-13,-16%,.
C/C=C(\C)C(=O)Nc1cccc(C2=NOC3(C2)C[C@@H](C(N)=O)N(C(=O)/C(C)=C/C)C3)c1 (some centres not stated),.,-68*,2%,.
CN(Cc1c(C(=O)N/N=C/c2ccccc2O)nnn1-c1nonc1N)C1CCCCC1,.,-98*,-19%,.
CC(=O)c1ccc(N2CCN(c3ccc(NC(=O)c4cccs4)cc3C(=O)O)CC2)cc1,-4%[46.1 µM],11,-20%,.
